tim10-1 inh: tim10-1 yeast growth inhibition; inhibition, % at 20 µM; AID 463190; actives 2.2% (n = 330,000); S. cerevisiae tim10-1 ts strain growth, BacTiter-Glo, 24 h;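 active = inhibition of at least 40%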;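 note: mutant grown at 25 °C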
tim23-1 inh: inhibits growth of tim23-1 mutant yeast; S. cerevisiae tim23-1 growth, BacTiter-Glo luminescence, 24 h; inhibition, % at 20 µM; actives 1.3% (n = 330,000);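 active = growth inhibition of the mutant yeast at or above 50%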;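 note: temperature-sensitive mutant grown at 25 °C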
TIM10 inh: TIM10 yeast growth inhibition; S. cerevisiae TIM10 strain growth, BacTiter-Glo luminescence, 24 h; inhibition, % at 10 µM; actives 1.4% (n = 330,000); AID 463195;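 active = inhibition of 40% or more at the single tested concentration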;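 note: wild-type TIM10 isogenic control strain grown at permissive 25 °C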
PfHsp90 yeast 2: inhibits growth of yeast expressing Plasmodium falciparum Hsp90 | S. cerevisiae expressing PfHsp90, BacTiter-Glo ATP, 48 h; yeast lacking PDR1 and PDR3 efflux regulators | inhibition, % at 9.4 µM | actives 0.32% (n = 310,000);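 active = every replicate shows inhibition above about 80%, whatever the replicate mean, limit read from the data; inconclusive = mean inhibition reaches the set limit but some replicate falls short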
SKKanGAS inh: inhibitors of SKKanGAS S. pyogenes growth in kanamycin (SK-promoter or general growth effect). actives 1.3% (n = 300,000). AID 1662. BacTiter-Glo, 6 h. inhibition, % at 7.5 µM;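 active = mean replicate score, as percent of positive control median, at least 50; inconclusive = mean below 50 but one replicate at or above 50; inactive = mean and every replicate below 50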;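 note: strain carries kanamycin resistance gene driven by streptokinase promoter and grows in 40 µg/ml kanamycin; loss of luminescence reflects streptokinase promoter inhibition or plain growth inhibition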
NLRP3 yeast inh: blocks the NALP3 inflammasome reconstituted in yeast. Yeast reconstituted NLRP3/ASC/caspase-1, beta-gal luminescence, 24 h. inhibition, % at 10 µM. actives 0.39% (n = 330,000). AID 2825;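 active = inhibition of 50% or more; inactive = inhibition below 50%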
Each line names hits and unclear results; the compound was inactive in the other large screens. Compounds with a hit are over-represented: about 4.6% of the library has one in this group of screens.

CCCCN(CCCC)c1nc(-c2ccncc2)nc2ccccc12	SKKanGAS inh 97.0
Cc1ccc(C(=O)c2oc3nc(C)cc(C)c3c2N)cc1	none
COC(=O)CS(=O)(=O)c1cccc2cccnc12	none
CCCOc1ccc(NC(=O)c2c(-c3ccccc3)noc2C)cc1	none
NS(=O)(=O)c1ccc(NNC(=O)c2ccccc2C(=O)O)cc1	none
Cc1cc(C(F)(F)F)nc(CCNC(=O)C2CCC(=O)N(Cc3cccc(F)c3)C2)n1 (centres undefined)	none
OC(CNCCC1C=Nc2ccccc21)Cn1c2ccc(Cl)cc2c2cc(Cl)ccc21 (centres undefined)	PfHsp90 yeast 2 105.3, SKKanGAS inh 135.9 (no result: tim10-1 inh, tim23-1 inh, TIM10 inh, NLRP3 yeast inh)
CCC1C/C(=C\c2cccnc2)C(=O)/C(=C/c2cccnc2)C1 (centres undefined)	PfHsp90 yeast 2 99.6 (no result: tim10-1 inh, tim23-1 inh, TIM10 inh, SKKanGAS inh, NLRP3 yeast inh)
CCN(CC)CC(=O)Nc1sc(C)cc1C(=O)c1ccccc1	none
Cc1nn(-c2ccccc2)c(Cl)c1/C=N/NC(=O)c1ccc(NS(=O)(=O)c2cccs2)cc1	SKKanGAS inh 71.6 (no result: PfHsp90 yeast 2)
COc1ccc(S(=O)(=O)NCc2ccc(F)cc2)cc1OC	none
Cc1cc(C)nc(N/N=C/c2cc(Br)ccc2O)n1	SKKanGAS inh 68.6
CC1(CCC(=O)N2CCCC(N3CCN(c4ccc(F)cc4)CC3)C2)CC1 (centres undefined)	none
CC1CC(C)C(=NNC(N)=O)C(C(O)CC2CCC(=O)NC2=O)C1 (centres undefined)	PfHsp90 yeast 2 114 (no result: tim10-1 inh, tim23-1 inh, TIM10 inh, SKKanGAS inh, NLRP3 yeast inh)
O=c1/c(=C\c2cccc(O)c2)sc2nc(-c3ccccc3)c(-c3ccccc3)n12	SKKanGAS inh 70
CCCCC(=O)NC(=S)NNC(=O)c1ccc(OC)cc1	SKKanGAS inh 86
COc1ccc(C(=O)NC(=S)NNC(=O)c2ccc(NC(C)=O)cc2)cc1Br	SKKanGAS inh 70
Cc1cccc(CN2CCc3c([nH]c4ccccc34)C2)c1	none
O=C(C(=O)c1cc(Br)ccc1O)c1cc(Br)ccc1O	none (no result: tim10-1 inh, tim23-1 inh, TIM10 inh, SKKanGAS inh, NLRP3 yeast inh)
N#C/C(=C\c1cn[nH]c1-c1ccc(Cl)cc1)C(=O)NC1CC1	none
CCC1(C)Cc2c(sc3nc(SC)[nH]c(=S)c23)CO1 (centres undefined)	SKKanGAS inh 84.6 (no result: PfHsp90 yeast 2)
Cc1ccc(Nc2c(-c3ccccn3)nc3ccc(C)cn23)cc1	SKKanGAS inh 97
N#Cc1ccccc1CN1C(=O)S/C(=C/c2cccn2-c2ccc(C(=O)O)cc2)C1=O	SKKanGAS inh 57
C=CCOn1c(=O)c(-c2cc3ccccc3o2)[n+]([O-])c2ccccc21	none
CCCCCC(=O)NNC(=O)c1c(O)c2ccccc2n(CC)c1=O	SKKanGAS inh 94
COc1ccc(CN(C)S(=O)(=O)c2nnc(NC(=O)c3cccc(F)c3)s2)cc1OC	SKKanGAS inh 60
CCC[C@@H]1C[C@@H](C(=O)N[C@@H](C2O[C@H](SC)[C@H](O)[C@@H](O)[C@H]2O)[C@H](C)Cl)N(C)C1 (some centres undefined)	SKKanGAS inh 104.1 (no result: PfHsp90 yeast 2)
CC1=NNC(=O)/C1=C\c1cn(-c2ccccc2)nc1-c1ccc(F)cc1	none (no result: tim10-1 inh, tim23-1 inh, TIM10 inh, PfHsp90 yeast 2, NLRP3 yeast inh)
CC1=C(/C=C/C(C)=N\NC(=O)c2ccncc2)C(C)(C)CCC1	SKKanGAS inh 57
S=C(NCc1ccccc1)Nc1ccc(Cl)cc1	none
Cc1ccc(C(=O)Nc2nnc(-c3ccncc3)o2)cc1	none
CCc1ccccc1NC(=O)CN(C1CCCCC1)S(C)(=O)=O	none
CC(NC(=O)COc1cccnc1[N+](=O)[O-])c1ccc(Cl)cc1 (centres undefined)	none
COc1cc(NC(=O)c2cccs2)ccc1NC(=O)Cc1ccccc1	none
COc1c(F)c(F)cc2c(=O)c(C(=O)O)cn(C3CC3)c12	none
O=C1c2ccccc2NC(c2ccccc2Cl)N1N=C1CCCCCC1 (centres undefined)	none
CC1(C)C=Cc2c(c3c(c4c(=O)c(-c5ccc(O)cc5)coc24)OC(C)(C)CC3)O1	none
NNC(=O)c1ccc(OCC2CC(c3ccc(Cl)cc3)=NO2)cc1 (centres undefined)	SKKanGAS inh 50.6
O=c1c(Cl)c(N2CCN(c3ccccc3)CC2)cnn1C12CC3CC(CC(C3)C1)C2	none
CCOc1ccc(-n2c(SCC(=O)Nc3ccc4c(c3)OCO4)nc3ccccc3c2=O)cc1	none
CCCCCCSc1ccc(-c2nc3ccccn3c2NCCCC)cc1	SKKanGAS inh 51.3
COc1ccc(-c2ncnc(C(F)(F)F)c2-c2csc(C)n2)c(O)c1	none
CC(=O)c1c(C)[nH]c(C(=O)COC(=O)c2ccc(Cl)nc2)c1C	none (no result: SKKanGAS inh)
Cc1ccc(NS(=O)(=O)c2cccc(C(=O)N3CCCCCC3)c2)cc1	none
O=C(Nn1c(-c2ccncc2)nc2ccccc2c1=O)c1ccc([N+](=O)[O-])cc1Cl	none
Cn1c(N)c(C(=O)COC(=O)CCCc2c[nH]c3ccccc23)c(=O)n(C)c1=O	SKKanGAS inh 75
COc1cccc(C(=O)NC(=S)N2CCN(c3ccc(C(F)(F)F)cc3[N+](=O)[O-])CC2)c1	SKKanGAS inh 70
CCCCNC(=O)c1ccccc1SCC(=O)NC1CCCCCCC1	none (no result: SKKanGAS inh)
Cc1cc(/C=C2\SC(=O)NC2=O)c(C)n1-c1ccc(N2CCOCC2)cc1	SKKanGAS inh 100
COc1ccc(CC(=O)NCC2CCCN(Cc3cc(OC)cc(OC)c3)C2)cc1 (centres undefined)	none
COc1ccc(OCCCC(=O)Nc2ncn[nH]2)cc1	none
O=C(Nc1nnc(-c2ccccn2)o1)c1cccc(Br)c1	SKKanGAS inh 67.0
O=C(O)/C=C/C(=O)NC1CCC(CC2CCC(NC(=O)/C=C/C(=O)O)CC2)CC1 (centres undefined)	none
CCOC(=O)c1cnn(-c2nc(-c3cccc(F)c3)cs2)c1C(F)(F)F	SKKanGAS inh 64.2
O=C(NCc1ccc(C(F)(F)F)cc1)c1ccc2c(c1)S(=O)(=O)c1ccccc1C2=O	SKKanGAS inh 50.7
CC1CC(=O)Nc2ccccc2N1C(=O)CSc1ncnc2sccc12 (centres undefined)	none (no result: SKKanGAS inh)
CCOC(=O)N1CCN(C(=O)c2ccc3c(c2)NC(=O)/C(=C/c2ccccc2)S3)CC1	SKKanGAS inh 92.9
O=C(O)c1ccc(-c2nc(-c3ccc(Cl)c(Cl)c3)cs2)cc1	SKKanGAS inh 57
